Unmarked numbers belong to inactive results. Records with an inconclusive call do not appear. Active and inactive are the calls of the source. Calls come from the whole dose curve; as a rule, active = well fitted curve in the direction sought with a large enough effect; inconclusive = small, poorly fitted or top-dose-only effect, or another doubt; inactive = no such curve, though single readings can be large; an effect the other way counts as inactive or inconclusive.
Test system: not listed separately
Test: Quantitative high throughput screen for delayed death inhibitors of the malarial parasite plastid, 48 hour incubation (AID 488752); note: % is set by controls: 0 for no effect and ±100 for the full control effect; nearly all actives have a fitted effect of over 65% in size
Details: Plasmodium falciparum growth; series mostly up to 28.7 µM; activity change, negative = inhibition: at the top concentration
Procedure, shortened: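 One parasite generation (48 h, 37 C, 5% CO2) of luciferase-reporter P. falciparum in erythrocytes is run with test compound; decreased luminescence indicates inhibited growth.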

Row | Structure (SMILES) | activity change, negative = inhibition [%] | outcome
1 | CC(=O)N[C@@H](CS)C(=O)O | 1.09 | 
2 | COC(=O)[C@@H]1[C@H]2C[C@H]3c4[nH]c5ccccc5c4CCN3C[C@@H]2CC[C@@H]1O | -3.38 | 
3 | CCCNC(=O)NS(=O)(=O)c1ccc(Cl)cc1 | 2.08 | 
4 | CC(=O)c1ccc(S(=O)(=O)NC(=O)NC2CCCCC2)cc1 | -9.92 | 
5 | Clc1ccc(Cn2c(CN3CCCC3)nc3ccccc32)cc1 | -27.3 | 
6 | O=C(O)CCc1nc(-c2ccccc2)c(-c2ccccc2)o1 | -6.78 | 
7 | CC(C)NCC(O)COc1cccc2[nH]ccc12 (stereo unspecified) | 10.3 | 
8 | O=C1NCC2(CCN(CCc3ccccc3)CC2)O1 | 4.27 | 
9 | CC(=O)CCCCn1c(=O)c2c(ncn2C)n(C)c1=O | 14 | 
10 | CN(C)CCC(c1ccccc1)c1ccccn1 (stereo unspecified) | -5.51 | 
11 | CCN(CC)C(=O)c1ccc(O)c(OC)c1 | -16.6 | 
12 | CCN1CCC[C@H]1CNC(=O)c1cc(S(N)(=O)=O)ccc1OC | -3.09 | 
13 | NC(N)=Nc1nc(CSCC/C(N)=N/S(N)(=O)=O)cs1 | -2.19 | 
14 | Cc1cccc(C)c1OCC(C)N (stereo unspecified) | 14.3 | 
15 | O=C1NC(=O)C(c2ccccc2)(c2ccccc2)N1 | -13.3 | 
16 | C[N+](C)(C)CCCCCC[N+](C)(C)C |  | inactive
17 | CCN(CC)CCOC(=O)c1ccc(N)cc1 | 8.19 | 
18 | NCCS | -14.5 | 
19 | COc1ccccc1N1CCN(CCCNc2cc(=O)n(C)c(=O)n2C)CC1 | -6.44 | 

Target: Thioredoxin reductase 1, cytoplasmic (Rattus norvegicus) (UniProt O89049)
Test: qHTS Assay for Substrates of Mammalian Selenoprotein Thioredoxin Reductase 1 (TrxR1) (AID 488772);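 note: NADPH fluorescence in the first read after selenite addition and not the 8 min delta; 0% is about no effect; a drop in NADPH fluorescence below the no-compound background marks a TrxR1 substrate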
Details: purified TrxR1, NADPH consumption substrate assay; series mostly up to 57.1 µM; activity change, negative = NADPH consumption: at the top concentration
Procedure, shortened: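 Quantitative HTS in Tris-HCl buffer at pH 7.5 with EDTA and Tween-20, using rat TrxR1, 400 uM NADPH and 400 uM selenite (final). A fall in initial NADPH fluorescence relative to background marked substrate behaviour.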

Chain of Thioredoxin reductase 1, cytoplasmic (Rattus norvegicus) (O89049 whole entry, looked up): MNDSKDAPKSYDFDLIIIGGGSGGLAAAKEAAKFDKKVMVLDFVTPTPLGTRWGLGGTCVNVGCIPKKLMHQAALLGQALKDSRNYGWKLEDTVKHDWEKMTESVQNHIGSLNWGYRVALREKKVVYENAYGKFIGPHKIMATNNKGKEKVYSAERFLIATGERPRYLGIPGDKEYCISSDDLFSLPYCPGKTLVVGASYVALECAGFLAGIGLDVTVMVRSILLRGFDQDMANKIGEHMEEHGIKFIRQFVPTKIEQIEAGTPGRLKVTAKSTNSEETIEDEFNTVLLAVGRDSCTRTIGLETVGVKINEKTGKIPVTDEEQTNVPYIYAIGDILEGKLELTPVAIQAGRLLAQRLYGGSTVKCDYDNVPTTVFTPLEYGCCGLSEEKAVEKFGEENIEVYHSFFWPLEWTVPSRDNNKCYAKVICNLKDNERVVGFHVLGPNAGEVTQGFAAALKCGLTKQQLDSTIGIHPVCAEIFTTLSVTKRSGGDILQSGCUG

Row | Structure (SMILES) | activity change, negative = NADPH consumption [%] | Potency
20 | CC(=O)N[C@@H](CS)C(=O)O | -4.24 | 
21 | COC(=O)[C@@H]1[C@H]2C[C@H]3c4[nH]c5ccccc5c4CCN3C[C@@H]2CC[C@@H]1O | -4.64 | 
22 | CCCNC(=O)NS(=O)(=O)c1ccc(Cl)cc1 | -4.92 | 
23 | CC(=O)c1ccc(S(=O)(=O)NC(=O)NC2CCCCC2)cc1 | -0.607 | 
24 | Clc1ccc(Cn2c(CN3CCCC3)nc3ccccc32)cc1 | -9.56 | 
25 | O=C(O)CCc1nc(-c2ccccc2)c(-c2ccccc2)o1 | -4.01 | 
26 | CC(C)NCC(O)COc1cccc2[nH]ccc12 (stereo unspecified) | 11.5 | 
27 | O=C1NCC2(CCN(CCc3ccccc3)CC2)O1 | -8.08 | 
28 | CC(=O)CCCCn1c(=O)c2c(ncn2C)n(C)c1=O | -9.72 | 
29 | CN(C)CCC(c1ccccc1)c1ccccn1 (stereo unspecified) | -1.33 | 
30 | CC(C)OC(=O)C(C)(C)Oc1ccc(C(=O)c2ccc(Cl)cc2)cc1 | -3.12 | 
31 | O=c1c(-c2ccc(O)cc2)coc2cc(O)ccc12 | 6.92 | 
32 | CCN(CC)C(=O)c1ccc(O)c(OC)c1 | -10.6 | 
33 | CCN1CCC[C@H]1CNC(=O)c1cc(S(N)(=O)=O)ccc1OC | -4.09 | 
34 | NC(N)=Nc1nc(CSCC/C(N)=N/S(N)(=O)=O)cs1 | -9.03 | 
35 | Cc1cccc(C)c1OCC(C)N (stereo unspecified) | -5.29 | 
36 | O=C1NC(=O)C(c2ccccc2)(c2ccccc2)N1 | -9.71 | 
37 | C[N+](C)(C)CCCCCC[N+](C)(C)C |  | inactive
38 | CCN(CC)CCOC(=O)c1ccc(N)cc1 | 2.08 | 
39 | COc1ccccc1N1CCN(CCCNc2cc(=O)n(C)c(=O)n2C)CC1 | -0.647 | 
40 | CCCCC1C(=O)N(c2ccccc2)N(c2ccccc2)C1=O | -9.94 | 

Target: Thioredoxin reductase 1, cytoplasmic (Rattus norvegicus) (UniProt O89049)
Test: qHTS Assay for Inhibitors of Mammalian Selenoprotein Thioredoxin Reductase 1 (TrxR1) (AID 488773); note: nearly all actives have a fitted effect of over 40% in size; note: potency is the fitted concentration of half-maximal effect;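 for activity change, negative = inhibition: drop in NADPH fluorescence over an 8 min run after selenite addition; % is set by controls: 0 for no effect and ±100 for the full control effect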
Details: purified TrxR1 enzyme activity; Potency: inhibition; series mostly up to 57.1 µM; activity change, negative = inhibition: at the top concentration
Procedure, shortened: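 Steps: enzyme (90 nM) plus NADPH (400 uM final), 5 min at ~22 deg C; compound added, 15 min; selenite (400 uM final) added; fluorescence followed for 8 min. Concentration-response curves derived from the normalized delta values.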

Row | Structure (SMILES) | activity change, negative = inhibition [%] | Potency
41 | CC(=O)N[C@@H](CS)C(=O)O | 2.34 | 
42 | COC(=O)[C@@H]1[C@H]2C[C@H]3c4[nH]c5ccccc5c4CCN3C[C@@H]2CC[C@@H]1O | -8.53 | 
43 | CCCNC(=O)NS(=O)(=O)c1ccc(Cl)cc1 | -3.24 | 
44 | CC(=O)c1ccc(S(=O)(=O)NC(=O)NC2CCCCC2)cc1 | 1.73 | 
45 | Clc1ccc(Cn2c(CN3CCCC3)nc3ccccc32)cc1 | -18.8 | 
46 | O=C(O)CCc1nc(-c2ccccc2)c(-c2ccccc2)o1 | -3.58 | 
47 | CC(C)NCC(O)COc1cccc2[nH]ccc12 (stereo unspecified) | 11 | 
48 | O=C1NCC2(CCN(CCc3ccccc3)CC2)O1 | -0.133 | 
49 | CC(=O)CCCCn1c(=O)c2c(ncn2C)n(C)c1=O | -3.4 | 
50 | CN(C)CCC(c1ccccc1)c1ccccn1 (stereo unspecified) | -10.8 | 
51 | CC(C)OC(=O)C(C)(C)Oc1ccc(C(=O)c2ccc(Cl)cc2)cc1 | -18 | 
52 | O=c1c(-c2ccc(O)cc2)coc2cc(O)ccc12 |  | 8.44 µM (active)
53 | CCN(CC)C(=O)c1ccc(O)c(OC)c1 | -4.53 | 
54 | CCN1CCC[C@H]1CNC(=O)c1cc(S(N)(=O)=O)ccc1OC | -9.98 | 
55 | NC(N)=Nc1nc(CSCC/C(N)=N/S(N)(=O)=O)cs1 | -5.71 | 
56 | Cc1cccc(C)c1OCC(C)N (stereo unspecified) | -3.72 | 
57 | O=C1NC(=O)C(c2ccccc2)(c2ccccc2)N1 | -14.5 | 
58 | C[N+](C)(C)CCCCCC[N+](C)(C)C |  | inactive
59 | CCN(CC)CCOC(=O)c1ccc(N)cc1 | -11.9 | 
60 | NCCS | 204 | 
61 | CCCCC1C(=O)N(c2ccccc2)N(c2ccccc2)C1=O | 6.31 | 

Target: Flap endonuclease 1 (Homo sapiens) (UniProt P39748)
Test: qHTS Validation Assay for the Inhibitors of Human Flap endonuclease 1 (FEN1) (AID 488816); note: % is set by controls: 0 for no effect and ±100 for the full control effect
Details: FEN1 nuclease activity, fluorogenic DNA substrate; series mostly up to 57.1 µM; activity, negative = inhibition: at the top concentration
Procedure, shortened: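 Human FEN1 (10 nM) preincubated 15 min at room temperature with compounds, then flap DNA substrate added at 50 nM final. Fluorescence read at 0 and 15 min; concentration-response fitted with four-parameter Hill equation.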

Chain of Flap endonuclease 1 (Homo sapiens) (P39748 whole entry, looked up): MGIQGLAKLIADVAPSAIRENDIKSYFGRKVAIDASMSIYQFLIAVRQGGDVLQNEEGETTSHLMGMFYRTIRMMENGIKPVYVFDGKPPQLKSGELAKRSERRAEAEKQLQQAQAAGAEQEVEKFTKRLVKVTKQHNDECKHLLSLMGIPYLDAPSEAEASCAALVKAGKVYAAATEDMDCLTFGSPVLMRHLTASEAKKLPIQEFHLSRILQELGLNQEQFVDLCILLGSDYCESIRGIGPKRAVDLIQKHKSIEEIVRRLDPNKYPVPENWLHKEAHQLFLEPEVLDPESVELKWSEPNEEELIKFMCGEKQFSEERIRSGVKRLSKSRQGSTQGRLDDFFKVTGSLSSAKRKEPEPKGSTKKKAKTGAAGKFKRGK

Row | Structure (SMILES) | activity, negative = inhibition [%] | outcome
62 | CC(=O)N[C@@H](CS)C(=O)O | 10.7 | 
63 | CCCNC(=O)NS(=O)(=O)c1ccc(Cl)cc1 | -0.618 | 
64 | Clc1ccc(Cn2c(CN3CCCC3)nc3ccccc32)cc1 | -1.47 | 
65 | O=C1NCC2(CCN(CCc3ccccc3)CC2)O1 | -11.4 | 
66 | CC(C)OC(=O)C(C)(C)Oc1ccc(C(=O)c2ccc(Cl)cc2)cc1 | -10.1 | 
67 | O=c1c(-c2ccc(O)cc2)coc2cc(O)ccc12 | -0.03 | 
68 | CCN1CCC[C@H]1CNC(=O)c1cc(S(N)(=O)=O)ccc1OC | -5.2 | 
69 | NC(N)=Nc1nc(CSCC/C(N)=N/S(N)(=O)=O)cs1 | -14.7 | 
70 | Cc1cccc(C)c1OCC(C)N (stereo unspecified) | -2.98 | 
71 | O=C1NC(=O)C(c2ccccc2)(c2ccccc2)N1 | -4.74 | 
72 | C[N+](C)(C)CCCCCC[N+](C)(C)C |  | inactive
73 | CCN(CC)CCOC(=O)c1ccc(N)cc1 | -5.54 | 
74 | NCCS | -3.92 | 
75 | COc1ccccc1N1CCN(CCCNc2cc(=O)n(C)c(=O)n2C)CC1 | -4.03 | 
76 | CCCCC1C(=O)N(c2ccccc2)N(c2ccccc2)C1=O | -2.82 | 

— PubChem BioAssay (NCATS)
